Experiment [1] can be described thus: NCI Yeast Anticancer Drug Screen. Data for the rad50 strain (AID 155).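 Note: 0% = growth of vehicle-only cultures of the same strain.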 As to conditions: S. cerevisiae rad50 strain growth inhibition, active compounds read high. A digest of the protocol: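 A DNA repair-deficient yeast mutant serves as the test organism; compound-induced growth inhibition is calculated against vehicle-treated cells.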
Experiment [2] can be described thus: NCI Yeast Anticancer Drug Screen. Data for the mec2-1 strain (AID 157). The following applies: S. cerevisiae mec2-1 strain, active compounds read high. The gist of the method:
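Yeast mec2-1 mutant treated with compound. Readout: growth inhibition vs vehicle controls.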

Experiment [3] is described as follows: NCI Yeast Anticancer Drug Screen. Data for the sgs1 mgt1 strain (AID 161).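 Note: 0% = growth of cultures given vehicle only.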 The following applies: S. cerevisiae sgs1 mgt1 strain, active compounds read high. The gist of the method: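 Mutant yeast exposed to compound; growth scored against vehicle-only wells.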
The nature of experiment [4]: NCI Yeast Anticancer Drug Screen. Data for the cln2 rad14 strain (AID 165).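 Note: 0% = growth equal to vehicle treated cultures.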 As to conditions: S. cerevisiae cln2 rad14 strain, active compounds read high. The gist of the method:
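cln2 rad14 yeast strain; compound exposure; growth inhibition read vs vehicle controls.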

The nature of experiment [5]: NCI Yeast Anticancer Drug Screen. Data for the bub3 strain (AID 167). The following applies: S. cerevisiae bub3 mutant strain, active compounds read high. The gist of the method: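 Inhibition values come from growth of compound-treated mutant yeast normalised to vehicle-treated controls.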
Experiment [6] in a line: NCI Yeast Anticancer Drug Screen. Data for the mlh1 rad18 strain (AID 175). As to conditions: S. cerevisiae mlh1 rad18 strain growth inhibition, active compounds read high. The gist of the method:
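Yeast w/ defined DNA-repair lesions; compound exposure; growth vs vehicle controls → % inhibition.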

Where [7] appears, read: at 5.0 µM (retest, dose inferred, filed as 0.5).
[8] abbreviates: at 50.0 µM (retest, dose inferred, filed as 5.0).

Here are results for nine compounds from PubChem BioAssay (NCI).

This is part of a sample that, as a whole, favours compounds with a hit. Of some 79,000 tested, about 15% had one in any assay. Values without a mark were called inactive. Activity calls are given as the source filed them. Cut-off read from the data, not from the text of the source: active = growth inhibition above about 70%; inactive = the rest.

For the compound `CCCCCCCCCCCCCC(=O)OCC[N+](C)(C)C`, the growth inhibition in experiment [1] (setting [7]) is 26%; in experiment [1] (setting [8]), 98% (active); in experiment [1] (at 50.0 µM), 90.2% (active); in experiment [2] (setting [7]), 27%; in experiment [2] (setting [8]), 99% (active); in experiment [2] (at 50.0 µM), 92.5% (active). In addition, the growth inhibition in experiment [3] (setting [7]) is 41%; in experiment [3] (setting [8]) it was 99% (active); in experiment [3] (at 50.0 µM), 92.9% (active); in experiment [4] (setting [7]) it was 32%; in experiment [4] (setting [8]), 98% (active); in experiment [4] (at 50.0 µM), 88.8% (active). The growth inhibition was 40% in experiment [5] (setting [7]); 99% (active) in experiment [5] (setting [8]); 91.5% (active) in experiment [5] (at 50.0 µM); 34% in experiment [6] (setting [7]); 98% (active) in experiment [6] (setting [8]); 90.5% (active) in experiment [6] (at 50.0 µM).

Take `CC(C)(CCBr)[N+](=O)[O-]`: the growth inhibition in experiment [1] (setting [7]) was -151%; in experiment [1] (setting [8]) it was -161%; in experiment [1] (at 50.0 µM), 0.55%; in experiment [2] (setting [7]) it was -47%; in experiment [2] (setting [8]), -54%; in experiment [2] (at 50.0 µM), 16%. For the same compound, the growth inhibition was -61% in experiment [3] (setting [7]); -62% in experiment [3] (setting [8]); 8.35% in experiment [3] (at 50.0 µM); -52% in experiment [4] (setting [7]); -68% in experiment [4] (setting [8]); 43.9% in experiment [4] (at 50.0 µM). Also, the growth inhibition was -75% in experiment [5] (setting [7]); -84% in experiment [5] (setting [8]); 5.85% in experiment [5] (at 50.0 µM); -225% in experiment [6] (setting [7]); -127% in experiment [6] (setting [8]); 0.35% in experiment [6] (at 50.0 µM).

Turning to `Cc1ccc(S(=O)(=O)N2CCN3C(=O)c4ccccc4C32c2ccc(F)cc2)cc1` (configuration not stated), the growth inhibition is 20% in experiment [1] (setting [7]); 95% (active) in experiment [1] (setting [8]); 31.8% in experiment [1] (at 50.0 µM); 17% in experiment [2] (setting [7]); 96% (active) in experiment [2] (setting [8]); 26.3% in experiment [2] (at 50.0 µM). Further, the growth inhibition in experiment [3] (setting [7]) is 88% (active); in experiment [3] (setting [8]), 99% (active); in experiment [3] (at 50.0 µM), 63.2%; in experiment [4] (setting [7]) it was 28%; in experiment [4] (setting [8]) it was 98% (active); in experiment [4] (at 50.0 µM), 22.9%. Moreover, the growth inhibition is 37% in experiment [5] (setting [7]); 98% (active) in experiment [5] (setting [8]); 50.7% in experiment [5] (at 50.0 µM); 30% in experiment [6] (setting [7]); 96% (active) in experiment [6] (setting [8]); 29.2% in experiment [6] (at 50.0 µM).

Regarding `CCCCCc1ccc2cc(C(=O)O)[nH]c2c1`, the growth inhibition in experiment [1] (setting [7]) is 4%; in experiment [1] (setting [8]), 59%; in experiment [1] (at 50.0 µM) it was 96.7% (active); in experiment [2] (setting [7]) it was 3%; in experiment [2] (setting [8]), 72% (active); in experiment [2] (at 50.0 µM), 95.6% (active). Also, the growth inhibition in experiment [3] (setting [7]) is -4%; in experiment [3] (setting [8]), 59%; in experiment [3] (at 50.0 µM), 95% (active); in experiment [4] (setting [7]) it was -1%; in experiment [4] (setting [8]), 59%; in experiment [4] (at 50.0 µM), 97.8% (active). In addition, the growth inhibition is 1% in experiment [5] (setting [7]); 47% in experiment [5] (setting [8]); 97.2% (active) in experiment [5] (at 50.0 µM); 3% in experiment [6] (setting [7]); 51% in experiment [6] (setting [8]); 98.2% (active) in experiment [6] (at 50.0 µM).

For `C[N+]12CC3C4CC(C3C1)C2C4` (configuration not stated), the growth inhibition was -19% in experiment [1] (setting [7]); -27% in experiment [1] (setting [8]); 4.05% in experiment [1] (at 50.0 µM); -15% in experiment [2] (setting [7]); -13% in experiment [2] (setting [8]); -2.9% in experiment [2] (at 50.0 µM). Further, the growth inhibition was -3% in experiment [3] (setting [7]); 4% in experiment [3] (setting [8]); 12.6% in experiment [3] (at 50.0 µM); 29% in experiment [4] (setting [7]); 13% in experiment [4] (setting [8]); 1.3% in experiment [4] (at 50.0 µM). Further, the growth inhibition in experiment [5] (setting [7]) is -6%; in experiment [5] (setting [8]) it was -12%; in experiment [5] (at 50.0 µM), 13.6%; in experiment [6] (setting [7]), -23%; in experiment [6] (setting [8]), -15%; in experiment [6] (at 50.0 µM), 7.95%.

As for `CN(C)CC1CCC/C(=C\c2ccc(Cl)cc2)C1=O` (configuration not stated), the growth inhibition was -15% in experiment [1] (setting [7]); 99% (active) in experiment [1] (setting [8]); 80.5% (active) in experiment [1] (at 50.0 µM); -25% in experiment [2] (setting [7]); 99% (active) in experiment [2] (setting [8]); 86.8% (active) in experiment [2] (at 50.0 µM). Further, the growth inhibition in experiment [3] (setting [7]) was -28%; in experiment [3] (setting [8]), 99% (active); in experiment [3] (at 50.0 µM) it was 92.5% (active); in experiment [4] (setting [7]), -25%; in experiment [4] (setting [8]) it was 99% (active); in experiment [4] (at 50.0 µM), 87% (active). Further, the growth inhibition in experiment [5] (setting [7]) is -38%; in experiment [5] (setting [8]) it was 99% (active); in experiment [5] (at 50.0 µM), 91.4% (active); in experiment [6] (setting [7]) it was -14%; in experiment [6] (setting [8]), 99% (active); in experiment [6] (at 50.0 µM) it was 91.3% (active).

Regarding `COc1cc(/C=C(\C#N)c2ccc([N+](=O)[O-])cc2)ccc1O`, the growth inhibition in experiment [1] (setting [7]) was -13%; in experiment [1] (setting [8]), 1%; in experiment [1] (at 50.0 µM), 75.4% (active); in experiment [2] (setting [7]), -23%; in experiment [2] (setting [8]) it was -3%; in experiment [2] (at 50.0 µM), 51.2%. The growth inhibition was -16% in experiment [3] (setting [7]); -4% in experiment [3] (setting [8]); 74% (active) in experiment [3] (at 50.0 µM); -5% in experiment [4] (setting [7]); 33% in experiment [4] (setting [8]); 66.5% in experiment [4] (at 50.0 µM). In addition, the growth inhibition in experiment [5] (setting [7]) was -20%; in experiment [5] (setting [8]), 50%; in experiment [5] (at 50.0 µM), 81.7% (active); in experiment [6] (setting [7]) it was -35%; in experiment [6] (setting [8]), 57%; in experiment [6] (at 50.0 µM), 64.2%.

Take `CC(=O)O[C@]1(C(C)=O)CC[C@H]2[C@@H]3C[C@H](C)C4=CC(=O)NCC[C@]4(C)[C@H]3CC[C@@]21C`: the growth inhibition in experiment [1] (setting [7]) was 0%; in experiment [1] (setting [8]), 87% (active); in experiment [1] (at 50.0 µM) it was 93.2% (active); in experiment [2] (setting [7]), 20%; in experiment [2] (setting [8]), 91% (active); in experiment [2] (at 50.0 µM) it was 94.6% (active). In addition, the growth inhibition in experiment [3] (setting [7]) was -20%; in experiment [3] (setting [8]) it was 90% (active); in experiment [3] (at 50.0 µM) it was 88% (active); in experiment [4] (setting [7]), 6%; in experiment [4] (setting [8]), 81% (active); in experiment [4] (at 50.0 µM), 90.1% (active). For the same compound, the growth inhibition in experiment [5] (setting [7]) is 14%; in experiment [5] (setting [8]), 92% (active); in experiment [5] (at 50.0 µM) it was 92% (active); in experiment [6] (setting [7]), 6%; in experiment [6] (setting [8]), 90% (active); in experiment [6] (at 50.0 µM), 94.5% (active).

Consider `CC(C)SCC1CO1` (configuration not stated), for which the growth inhibition in experiment [1] (setting [7]) was -1%; in experiment [1] (setting [8]), 1%; in experiment [1] (at 50.0 µM), -19.6%; in experiment [2] (setting [7]) it was -1%; in experiment [2] (setting [8]), -4%; in experiment [2] (at 50.0 µM), 3.9%. In addition, the growth inhibition is -1% in experiment [3] (setting [7]); 1% in experiment [3] (setting [8]); 18.1% in experiment [3] (at 50.0 µM); 2% in experiment [4] (setting [7]); -11% in experiment [4] (setting [8]); 47.5% in experiment [4] (at 50.0 µM). For the same compound, the growth inhibition is 0% in experiment [5] (setting [7]); -9% in experiment [5] (setting [8]); -6.55% in experiment [5] (at 50.0 µM); -1% in experiment [6] (setting [7]); -5% in experiment [6] (setting [8]); -3.5% in experiment [6] (at 50.0 µM).
